Laboratory results reported in PubChem BioAssay (NCI).
This is part of a sample that, as a whole, favours compounds with a hit. Of some 83,000 tested, about 20% had one in any assay.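 Cell lines were cultured in 96-well plates, exposed to a single compound concentration, and assessed for percent growth 48 hours later.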 Calls of active or inactive are those of the source. The calls were made as follows: active = growth percent below 10; inactive = the rest.

Columns and labels:
Test in all cases: NCI-60 one-dose screen, 48 h (100 = growth as untreated, 0 = no growth, -100 = all killed)
Conditions in all cases: 10 µM unless noted
HCT-15 colon = tested on: HCT-15 colon
HT29 colon = tested on: HT29 colon
SNB-75 CNS = tested on: SNB-75 CNS
SNB-19 CNS = tested on: SNB-19 CNS
U251 CNS = tested on: U251 CNS
PC-3 prostate = tested on: PC-3 prostate
SK-MEL-5 melanoma = tested on: SK-MEL-5 melanoma
UACC-62 melanoma = tested on: UACC-62 melanoma
LOX IMVI melanoma = tested on: LOX IMVI melanoma
SK-MEL-28 melanoma = tested on: SK-MEL-28 melanoma

Measured: growth

N#Cc1nc(-c2ccc(Cl)cc2)oc1N1CCC(S(=O)(=O)N2CCOCC2)CC1
inactive: HCT-15 colon 105% | HT29 colon 98% | SNB-75 CNS 94.2% | SNB-19 CNS 92.2% | U251 CNS 102% | PC-3 prostate 95.4% | SK-MEL-5 melanoma 98.1% | UACC-62 melanoma 94.1% | LOX IMVI melanoma 81.7% | SK-MEL-28 melanoma 101%

COc1ccc(-c2cc(-c3ccc(N4CCOCC4)cc3)n3c(n2)nc2ccccc23)cc1OC
inactive: HCT-15 colon 83.1% | HT29 colon 105% | SNB-75 CNS 83.3% | SNB-19 CNS 85.1% | U251 CNS 86.1% | PC-3 prostate 73% | SK-MEL-5 melanoma 55.8% | LOX IMVI melanoma 78.4% | SK-MEL-28 melanoma 94.4%

COc1cc2oc(-c3cccc(NC(=O)[C@@H](N)C(C)C)c3)cc(=O)c2c(OC)c1OC
inactive: HCT-15 colon 97.9% | HT29 colon 107% | SNB-75 CNS 124% | SNB-19 CNS 95.4% | U251 CNS 92.3% | PC-3 prostate 106% | SK-MEL-5 melanoma 99.1% | LOX IMVI melanoma 94.4% | SK-MEL-28 melanoma 111%

COc1cc(/C=C2/C(=O)Nc3ccc(Cl)cc32)ccc1OCc1ccc(Cl)cc1
inactive: HCT-15 colon 86.5% | HT29 colon 94.1% | SNB-75 CNS 77.7% | SNB-19 CNS 91.3% | U251 CNS 50.7% | PC-3 prostate 84.2% | SK-MEL-5 melanoma 89.2% | UACC-62 melanoma 70.2% | LOX IMVI melanoma 68.3% | SK-MEL-28 melanoma 103%

Cc1ccc2c(n1)C(=O)C(Cl)=C(Nc1cccc(C)c1C)C2=O
active: HCT-15 colon 9.66% | U251 CNS -7.55% | SK-MEL-5 melanoma -66.1% | UACC-62 melanoma 0.0061% | LOX IMVI melanoma -21.1% | SK-MEL-28 melanoma 6.66%
inactive: HT29 colon 87.6% | SNB-75 CNS 61.2% | SNB-19 CNS 13.3% | PC-3 prostate 12.4%

C=C(C)[C@@H]1CC[C@]2(C(=O)O)CC[C@]3(C)[C@H](CC[C@@H]4[C@@]5(C)C/C(=C/c6ccccn6)C(=O)C(C)(C)[C@@H]5CC[C@]43C)[C@@H]12
inactive: HCT-15 colon 18.9% | HT29 colon 40.8% | SNB-75 CNS 61.1% | SNB-19 CNS 50.3% | U251 CNS 27.9% | PC-3 prostate 28.4% | SK-MEL-5 melanoma 31.8% | LOX IMVI melanoma 34.6%

Cn1cc(-c2nc(N)nnc2-c2c[nH]c3ccc(Br)cc23)c2cc(F)ccc21
inactive: HCT-15 colon 77.2% | HT29 colon 104% | SNB-75 CNS 79.9% | SNB-19 CNS 88% | U251 CNS 97.8% | PC-3 prostate 87.2% | SK-MEL-5 melanoma 91.5% | LOX IMVI melanoma 92.3% | SK-MEL-28 melanoma 101%

CCCCCC[n+]1ccc(SCC(=O)n2ccc3ccccc32)c2ccccc21
inactive: HCT-15 colon 94.3% | HT29 colon 84% | SNB-75 CNS 100% | SNB-19 CNS 86.8% | U251 CNS 94.4% | PC-3 prostate 83.7% | SK-MEL-5 melanoma 88.7% | UACC-62 melanoma 73.3% | LOX IMVI melanoma 91.5% | SK-MEL-28 melanoma 106%

N#Cc1nc(-c2ccccc2)oc1N1CCC(C2(C(F)(F)F)N=N2)CC1
inactive: HCT-15 colon 102% | HT29 colon 102% | SNB-75 CNS 98.7% | SNB-19 CNS 102% | U251 CNS 97.5% | PC-3 prostate 97% | SK-MEL-5 melanoma 99.2% | UACC-62 melanoma 93.4% | LOX IMVI melanoma 97.1% | SK-MEL-28 melanoma 119%

Cc1cc(=O)[nH]c(O)c1C#N
inactive: HCT-15 colon 103% | HT29 colon 110% | SNB-75 CNS 87% | SNB-19 CNS 101% | U251 CNS 100% | PC-3 prostate 97.1% | SK-MEL-5 melanoma 102% | LOX IMVI melanoma 95.1% | SK-MEL-28 melanoma 108%

CCc1cccc2c3c(sc12)C(c1ccc(F)cc1)C(C#N)=C(/N=C/c1ccc(Cl)cc1)O3 (stereo unspecified)
inactive: HCT-15 colon 12.9% | SNB-75 CNS 34.8% | SNB-19 CNS 27.1% | U251 CNS 14.5% | PC-3 prostate 21.7% | SK-MEL-5 melanoma 32.4% | LOX IMVI melanoma 30.3% | SK-MEL-28 melanoma 61.9%
active: HT29 colon -18.9%

C#CCN(C)CCCOc1ccc(NCc2ccc(/C=C/C(=O)NO)cc2)cc1Cl
inactive: PC-3 prostate 19%
active: HCT-15 colon 8.05% | HT29 colon 8.52% | SNB-75 CNS 9.93% | SNB-19 CNS 8.74% | U251 CNS -13.3% | SK-MEL-5 melanoma -87.2% | LOX IMVI melanoma -69.5% | SK-MEL-28 melanoma -14.4%

O=[N+]([O-])c1ccc(NC(=S)NNC(=S)Nc2ccc(Br)cc2)cc1
inactive: HCT-15 colon 42.1% | HT29 colon 95% | SNB-75 CNS 121% | SNB-19 CNS 98.6% | U251 CNS 88.4% | SK-MEL-5 melanoma 92.7% | UACC-62 melanoma 48.5% | LOX IMVI melanoma 60.9% | SK-MEL-28 melanoma 102%

O=C1Nc2ccc(F)cc2/C1=C\C(=O)c1ccc(NS(=O)(=O)c2ccccc2)cc1
inactive: HCT-15 colon 59.7% | HT29 colon 81% | SNB-75 CNS 76.1% | SNB-19 CNS 95.6% | U251 CNS 94.1% | SK-MEL-5 melanoma 97.3% | UACC-62 melanoma 77.7% | LOX IMVI melanoma 21.4% | SK-MEL-28 melanoma 105%

CN1CCN(c2ccc(Nc3nc(NCCNC(=O)c4ccccc4)c4sccc4n3)cc2)CC1
active: HT29 colon 4.23% | LOX IMVI melanoma 5.15%
inactive: HCT-15 colon 20.7% | SNB-75 CNS 81% | SNB-19 CNS 88.4% | U251 CNS 18.3% | SK-MEL-5 melanoma 21.3% | UACC-62 melanoma 53% | SK-MEL-28 melanoma 59.5%

C/C(=C(\c1ccc(O)cc1)c1ccc(OCCN2CCCCCC2)cc1)c1ccc(Cl)cc1
active: HCT-15 colon -88.7% | HT29 colon -72.8% | SNB-75 CNS -77.9% | SNB-19 CNS -20.6% | U251 CNS -81.1% | SK-MEL-5 melanoma -96% | UACC-62 melanoma -85.1% | LOX IMVI melanoma -95.4% | SK-MEL-28 melanoma -84.1%

C#C[C@]1(O)CC[C@H]2[C@@H]3CC=C4c5sc(Nc6cc(C)cc(C)c6)nc5CC[C@]4(C)[C@H]3CC[C@@]21C
inactive: SNB-75 CNS 10.2% | SNB-19 CNS 14.8%
active: HCT-15 colon -37.1% | HT29 colon 0.349% | U251 CNS 8.96% | SK-MEL-5 melanoma -42.5% | UACC-62 melanoma -16.4% | LOX IMVI melanoma -68.3% | SK-MEL-28 melanoma -37.9%

CCn1c2ccc(/C=N/N(C)S(=O)(=O)CCN(C)C)cc2c2cc(/C=N/N(C)S(=O)(=O)CCN(C)C)ccc21
active: LOX IMVI melanoma -15.3%
inactive: HCT-15 colon 26.2% | HT29 colon 44.8% | SNB-75 CNS 87.1% | SNB-19 CNS 85.8% | U251 CNS 64.8% | SK-MEL-5 melanoma 62.4% | UACC-62 melanoma 81.7% | SK-MEL-28 melanoma 87.9%

CCOC(=O)C(=O)Nc1ccc2c(ccn2C(=O)c2cccc(F)c2)c1
inactive: HCT-15 colon 95.8% | HT29 colon 101% | SNB-75 CNS 74.3% | SNB-19 CNS 91.6% | U251 CNS 105% | SK-MEL-5 melanoma 96.3% | UACC-62 melanoma 93.5% | LOX IMVI melanoma 96.3% | SK-MEL-28 melanoma 99.1%

CCC1=Cc2c(OC)cccc2OC12C=Cc1c(OC)cccc1O2 (stereo unspecified)
inactive: HCT-15 colon 13.4% | SNB-75 CNS 18.6% | SNB-19 CNS 24.8% | U251 CNS 24.7% | SK-MEL-5 melanoma 25.7% | UACC-62 melanoma 26.2% | LOX IMVI melanoma 28.4% | SK-MEL-28 melanoma 52%
active: HT29 colon 4.59%

COc1ccc(C2CC(c3cccc(OCCCCOc4cccc(C5=NN(C(C)=O)C(c6ccc(OC)cc6)C5)c4)c3)=NN2C(C)=O)cc1 (stereo unspecified)
inactive: HCT-15 colon 75% | HT29 colon 89.3% | SNB-75 CNS 75.4% | SNB-19 CNS 64.5% | U251 CNS 81.9% | SK-MEL-5 melanoma 11.8% | UACC-62 melanoma 57.1% | LOX IMVI melanoma 62.2% | SK-MEL-28 melanoma 97.2%

O=C1c2ccccc2C23C(=C(c4cncnc4)c4ccccc42)CCCN13 (stereo unspecified)
inactive: HCT-15 colon 104% | HT29 colon 101% | SNB-75 CNS 85.3% | SNB-19 CNS 93.4% | U251 CNS 102% | SK-MEL-5 melanoma 98.7% | UACC-62 melanoma 88.2% | LOX IMVI melanoma 76.1% | SK-MEL-28 melanoma 101%

Cc1[nH]c(C(=O)Nc2ccccc2OCc2cccc(C(=O)NC3CCCNC3)c2)c(Cl)c1Cl (stereo unspecified)
active: HCT-15 colon -84.2% | HT29 colon -58.9% | SNB-19 CNS -80.4% | U251 CNS -57.6% | PC-3 prostate -82.2% | SK-MEL-5 melanoma -22.9% | LOX IMVI melanoma -89.8% | SK-MEL-28 melanoma -84.9%
inactive: SNB-75 CNS 84.1%

O=C(/C=C/c1ccc(Cl)c(Cl)c1)Nc1ncc(Cc2ccc(Cl)c(Cl)c2)s1
inactive: HCT-15 colon 29% | HT29 colon 36.2% | SNB-75 CNS 95.5% | SNB-19 CNS 74% | U251 CNS 58.2% | SK-MEL-5 melanoma 51.4% | UACC-62 melanoma 10.3% | LOX IMVI melanoma 23.3% | SK-MEL-28 melanoma 48.5%

CC(C)(C)c1cc(NC(=O)Nc2ccc(-c3cn4c5c(sc4n3)CCc3cn(CCCN4CCCCC4)cc3-5)cc2)no1
inactive: SNB-75 CNS 39.5% | UACC-62 melanoma 98%
active: HCT-15 colon -82.7% | HT29 colon -50.7% | SNB-19 CNS -83.5% | U251 CNS -86.3% | SK-MEL-5 melanoma -51.9% | LOX IMVI melanoma -96.2% | SK-MEL-28 melanoma -89.8%

CN(C)S(=O)(=O)c1ccc(-c2nc(C(Cl)Cl)nc3cc(-c4ccccc4)nn23)cc1
active: SK-MEL-28 melanoma -4.08%
inactive: HCT-15 colon 47.7% | HT29 colon 45.6% | SNB-75 CNS 84.7% | SNB-19 CNS 85.2% | U251 CNS 66.2% | PC-3 prostate 87.7% | SK-MEL-5 melanoma 92% | LOX IMVI melanoma 44.5%

O=C(CSc1nc2ccccc2c(=O)n1-c1ccc(Cl)c(Cl)c1)Nc1ccc(S(=O)(=O)Nc2ccc(Cl)nn2)cc1
inactive: HCT-15 colon 99.5% | HT29 colon 96.6% | SNB-75 CNS 68.8% | SNB-19 CNS 96.3% | U251 CNS 91.6% | SK-MEL-5 melanoma 100% | UACC-62 melanoma 85% | LOX IMVI melanoma 97.4% | SK-MEL-28 melanoma 96.3%

O=C(/C=C/c1cccc(Br)c1)c1cccc(OCCCCOc2cccc(C(=O)/C=C/c3cccc(Br)c3)c2)c1
inactive: HCT-15 colon 108% | HT29 colon 117% | SNB-75 CNS 96.8% | SNB-19 CNS 94.3% | U251 CNS 105% | SK-MEL-5 melanoma 99.4% | UACC-62 melanoma 98.3% | LOX IMVI melanoma 96.6% | SK-MEL-28 melanoma 110%
